Assay outcomes deposited in PubChem BioAssay by several laboratories.
NSD2 HMT inh: NSD2 histone methyltransferase inhibitors, primary screen, biochemical, AlphaScreen, single concentration, set 2; Histone-lysine N-methyltransferase NSD2 (Homo sapiens), O96028; NSD2 peptide methylation, 120 min; inhibition, % at 12.5 µM; 310,000 compounds, 0.54% hits; AID 743445, 2014; in the data active means inhibition above about 50%
Efflux pump inh: inhibitors of Candida efflux pumps in yeast, primary screen, S. cerevisiae, Nile Red, multiplex. 330,000 compounds, 0.44% hits. inhibition, % at 10 µM. S. cerevisiae Candida pump triplex;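 active means plate passing quality check with inhibition over a set limit, or well fluorescence over plate mean plus 4 SD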;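 further: Nile Red retained in pooled yeast measured as flow cytometry median fluorescence; 0% = buffer negative control and 100% = Enniatin B positive control; higher means more Nile Red kept so more efflux inhibition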
GC-B act: human GC-B receptor activators, primary screen, HEK293 GC-B cells, cGMP TR-FRET, EC30 CNP; Atrial natriuretic peptide receptor 2 (Homo sapiens), P20594; 0% at EC30 CNP, 100% saturating CNP; activation, % at 10 µM; 370,000 compounds, 0.11% hits; AID 1920062, 2024;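 active means activation at 10 µM reaching about 35% in either raw or pattern-adjusted values, limit read from the data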
GC-A act: GC-A stimulated cGMP production enhancers – HEK293 GC-A cells, cGMP TR-FRET, EC30 ANP, primary screen; activation, % at 10 µM; AID 1671463, 2021; 370,000 compounds, 0.14% hits; 0% at EC30 ANP, 100% saturating ANP; Atrial natriuretic peptide receptor 1 (Homo sapiens), P16066; in the data active means activation above about 40%
V-ATPase pH: regulators of yeast V-ATPase proton pumping, primary screen, pHLuorin cytosolic pH fluorescence; response, % at 10 µM; 350,000 compounds, 0.37% hits; S. cerevisiae; AID 504577, 2011; in the data active means response mostly above about 7.3%, no sharp cut-off; inactive means mostly below about 5.4%; further: actives read high
Rce1 inh: yeast Rce1p protease inhibitors, primary screen, biochemical, fluorescence, cell-free homogeneous | calls only | 290,000 compounds, 0.27% hits | yeast membranes, quenched prenylated peptide cleavage fluorescence | CAAX prenyl protease 2 (Saccharomyces cerevisiae (strain ATCC 204508 / S288c)), Q03530;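 active means fall in fluorescence gain of 50% or more versus controls, with final raw signal at or below 3038400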;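 further: plate controls were neutral control wells for no effect and wells lacking membranes for full effect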
Target sequence (Q03530 whole entry, looked up): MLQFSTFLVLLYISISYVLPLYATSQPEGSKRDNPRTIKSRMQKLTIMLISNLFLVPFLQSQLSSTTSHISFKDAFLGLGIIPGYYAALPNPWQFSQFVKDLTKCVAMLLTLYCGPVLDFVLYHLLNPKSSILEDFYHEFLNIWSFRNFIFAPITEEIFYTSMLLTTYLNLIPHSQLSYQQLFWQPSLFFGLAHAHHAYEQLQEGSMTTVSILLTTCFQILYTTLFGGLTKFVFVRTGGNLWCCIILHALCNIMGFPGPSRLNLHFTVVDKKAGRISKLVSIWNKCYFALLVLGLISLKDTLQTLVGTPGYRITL
An asterisk follows results filed as active; i = inactive; . = not tested or not shown; + = active, no number. Rows were chosen to be rich in hits. Some 1.6% of all compounds tested hit in one or more screens of this group.

SMILES | NSD2 HMT inh | Efflux pump inh | GC-B act | GC-A act | V-ATPase pH | Rce1 inh
Cc1nc(SCC(=O)NCC2CCCO2)c2c(C)c(C)sc2n1 (stereo not given) | . | 0 | 4 | 4 | 13* | .
O=C(Nc1cccc2ncccc12)c1cccnc1 | -2 | 0 | 3 | 0 | 7 | +
C=CCN1[C@H](Cc2ccccc2)COc2cccc(N3CCCC3)c2S1(=O)=O | . | . | -2 | 8 | . | .
NC(=O)C1CCN(C2=C(NS(=O)(=O)c3ccccc3)C(=O)c3ccccc3C2=O)CC1 | 17 | 0 | 10 | -1 | 3 | i
Cn1c(Cc2cccs2)nnc1SCC(=O)Nc1ccc2cn[nH]c2c1 | 6 | . | 0 | -4 | . | .
Cc1ccc(CC2(c3ccccc3)NC(=O)NC2=O)cc1 (stereo not given) | -1 | . | -3 | -7 | 15* | .
NC(=O)C1CCN(C2=C(Cl)C(=O)c3ccccc3C2=O)CC1 | 88* | 0 | -4 | 1 | 3 | i
CC(C)c1ccc(C2NC(=S)NC3=C2C(=O)CCC3)cc1 (stereo not given) | -1 | 0 | 1 | 50* | 0 | i
COc1ccc(-n2c(COc3ccc(C)cc3)nnc2SCC(=O)Nc2ccc(S(=O)(=O)Nc3cc(C)nc(C)n3)cc2)cc1 | 2 | . | 10 | 3 | . | .
C#CCNC(=O)C[C@H]1C[C@@]2(C(=O)OC)C(=C[C@H](COCc3ccccc3)O[C@@H]2C)N(Cc2cccc3ccccc23)C1=O | . | . | 5 | -2 | . | .
NS(=O)(=O)c1ccc(NC(=O)COC(=O)c2cccc(S(=O)(=O)N3CCCC3)c2)cc1 | 1 | 0 | -2 | 2 | 0 | i
NC(=O)C1CCN(C2=C(NS(=O)(=O)c3ccc(Br)cc3)C(=O)c3ccccc3C2=O)CC1 | 52* | 0 | -5 | -1 | 2 | i
COc1cccc(-n2cc(CNCc3c(C(=O)N(C)C)nc4ccc(Cl)cn34)cn2)c1 | 3 | 0 | -20 | -36 | 1 | i
CSc1nc(SCC(=O)NCc2ccco2)c2sc3nc(C(C)C)c4c(c3c2n1)CCC4 | 2 | . | . | . | . | .
COc1ccc(CCNc2oc(COc3ccc(Br)cc3)nc2C#N)cc1OC | . | 0 | -3 | 10 | 10.0* | i
COc1cccc(C(=O)NCCCNc2nc3cc(C)cc(C)c3cc2C#N)c1 | . | . | -6 | 3 | -3 | .
O=C(Cn1c(=O)c2cccn2c2cccnc21)NCCCN1CCN(c2ccc(Cl)cc2)CC1 | 1 | . | -16 | -10 | . | .
Oc1ccc(-c2nc3ccccn3c2NCc2ccco2)cc1 | 0 | 0 | -6 | 4 | . | +
CC1CCCC(C)N1/N=C/c1ccc(O)c(O)c1 (stereo not given) | 60* | 0 | 2 | 2 | 5 | i
Cc1ccc(C2NC(=S)NC3=C2C(=O)CCC3)cc1 (stereo not given) | . | 0 | 7 | 5 | 0 | i
Cc1nc(Nc2ccncc2)c2oc3ccccc3c2n1 | 16 | 0 | 1 | 14 | 0 | i
Cc1ccc(-c2cc(C)nc3ncnn23)cc1 | . | 0 | -2 | 3 | 0 | i
COc1ccc(/C=N/N2C(C)CCCC2C)cc1O (stereo not given) | -2 | 0 | 1 | -5 | -5 | i
CN(C(=O)COC(=O)c1cn(-c2ccccc2)nc1-c1ccccc1)C1CCS(=O)(=O)C1 (stereo not given) | -2 | 0 | -2 | 0 | -3 | +
CCN1CCN(C2=C(NS(=O)(=O)c3ccc(Br)cc3)C(=O)c3ccccc3C2=O)CC1 | 90* | 0 | -3 | -4 | 1 | i
SMILES | NSD2 HMT inh | Efflux pump inh | GC-B act | GC-A act | V-ATPase pH | Rce1 inh
COc1ccc(-n2nc(C(=O)NCC(=O)NCC3CCCO3)c3ccccc3c2=O)c(OC)c1 (stereo not given) | -1 | 0 | 5 | 1 | -1 | i
COc1ccc(CCNc2oc(Cc3cccc4ccccc34)nc2C#N)cc1OC | 1 | 0 | 11 | 8 | 1 | i
CCN(C(=O)COC(=O)c1cn(-c2ccccc2)nc1-c1ccccc1)C1CCS(=O)(=O)C1 (stereo not given) | -1 | 0 | 3 | -7 | -3 | +
COc1cc(-c2c(C(=O)c3ccccc3)[nH]c(N)c2C(N)=O)ccc1O | . | . | -5 | -2 | . | .
COc1ccccc1CNC(=O)NCCCN1CCN(c2ccc(F)cc2)CC1 | 8 | . | -7 | 3 | . | .
Cc1ccc(-c2cc(C)nc3nc(N)nn23)cc1 | -2 | 0 | 1 | -1 | -2 | +
Cc1cc(C)c2cc(C#N)c(NCCCNC(=O)CCC(=O)O)nc2c1 | -3 | 0 | -5 | -1 | -1 | +
Nc1c(C(=O)NCc2ccccc2)c2nc3ccccc3nc2n1CCCN1CCOCC1 | -27 | 0 | -6 | 4 | 1 | i
COc1cccc(-n2cc(CNCc3cn(C)nc3-c3ccccc3F)cn2)c1 | 3 | 0 | -6 | -20 | 14* | i
CC(C)CNC(=O)OCc1cn(Cc2ccccc2Cl)nn1 | . | . | 4 | 4 | . | .
CCOC(=O)N1CCN(C2=C(NS(=O)(=O)c3ccc(Br)cc3)C(=O)c3ccccc3C2=O)CC1 | 27 | . | -2 | 2 | -2 | .
CCN1CCN(C2=C(NS(=O)(=O)c3ccccc3)C(=O)c3ccccc3C2=O)CC1 | 57* | 0 | 4 | -7 | 0 | i
CN(C(=O)COC(=O)c1ccc2c(c1)OCO2)C1CCS(=O)(=O)C1 (stereo not given) | -4 | 0 | 2 | 6 | 23* | .
Cc1nc(SCC(=O)NCC2CCCO2)c2c3c(sc2n1)CCCC3 (stereo not given) | -2 | 0 | -1 | -4 | 0 | .
C=CCN(Cc1ccc2c(c1)OCO2)C(C#CC1CC1)C(C)C (stereo not given) | . | . | -3 | -2 | . | .
CCc1nc(Nc2ccncc2)c2oc3ccccc3c2n1 | . | 0 | 2 | 9 | 1 | +
O=C(COC(=O)c1cccc(S(=O)(=O)N2CCCC2)c1)Nc1ccc(Cl)cc1 | -4 | . | 97* | 0 | -1 | .
Cc1ccc(NC(=O)C2CCCN2S(=O)(=O)c2cccnc2)cc1C (stereo not given) | -4 | . | -1 | 0 | . | .
COc1ccc(CNC(=O)c2c(N)n(CCCN3CCOCC3)c3nc4ccccc4nc23)cc1 | -17 | 0 | -5 | -4 | -5 | +
COc1ccc(-n2c(N)c(C(=O)NCC3CCCO3)c3nc4ccccc4nc32)c(OC)c1 (stereo not given) | -29 | 0 | 40* | 40* | 3 | i
NC(=O)c1cc(N)ccc1N1CCCC1 | 51* | 0 | -7 | -8 | -8 | i
